# Reference: PubChem BioAssay (NCATS)
# “And” between values parts separate entries of the source, which are not always exact repeats. Equal entries are not always repeated. Inconclusive results are not listed. More than one record can exist for a structure, and the calls need not agree. The source made the active and inactive calls. The call rests on the fitted dose curve; in most records, active means well fitted inhibition curve with a large enough effect; inconclusive means small, poorly fitted or top-dose-only effect; inactive means flat fitted curve, though single readings scatter.
# Test: Drug repurposing screens with cells derived from glioblastoma tumor samples (AID 1345199); further: nearly all actives have a fitted effect of over 40% in size
# Settings: GBM patient neurospheres viability, ATP luminescence, 48 h; at 21.2 µM (top of the series); tumour line D
# Method in brief: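 Four patient lines of CD133+ GBM neurospheres were screened at several concentrations; hits were retested in those lines plus three slower-growing GBM lines, using 48-hour treatment and ATP-based viability.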
# On the % scale 0 is the no-effect control and ±100 the full control effect.
row,SMILES,"activity, negative = cell killing"
1,OCCN1CCN(CC/C=C2/c3ccccc3Sc3ccc(Cl)cc32)CC1,-24.9% (inactive)
2,CC1CCCC(C)N1NC(=O)c1ccc(Cl)c(S(N)(=O)=O)c1 (stereo not drawn),-17.6% (inactive)
3,COC1[C@@H](O[C@@H]2O[C@H](C)[C@@H](O[C@H]3C[C@@](C)(O)[C@H](OC(=O)CC(C)C)[C@H](C)O3)[C@H](N(C)C)[C@H]2O)[C@@H](CC=O)C[C@@H](C)[C@@H](O)/C=C/C=C/C[C@@H](C)OC(=O)C[C@H]1OC(C)=O (stereo partly drawn),-12.4% (inactive)

# Same assay, conditions: GBM patient neurospheres viability, ATP luminescence, 48 h; at 45.9 µM (top of the series); tumour line B
row,SMILES,"activity, negative = cell killing"
1,c1ccc2c(c1)OCC(CN1CCCCC1)O2 (stereo not drawn),0.315% (inactive)
2,CCOC(=O)[C@H](CS)NCCN[C@@H](CS)C(=O)OCC,-15.2% (inactive)
3,C=CC[N+]1([C@H]2C[C@H]3[C@@H]4CC[C@H]5C[C@H](O)[C@@H](N6CCOCC6)C[C@]5(C)[C@H]4CC[C@]3(C)[C@H]2OC(C)=O)CCCC1,-3.03% (inactive)
4,ClC(Cl)Cl,0.236% (inactive)
5,C=C[C@]1(C)C[C@@H](OC(=O)CSCCN(CC)CC)[C@]2(C)[C@H](C)CC[C@]3(CCC(=O)[C@H]32)[C@@H](C)[C@@H]1O,-23.5% (inactive)
6,CO[C@@H]1[C@H](OC(=O)/C=C/C=C/C=C/C=C/C(=O)O)CC[C@]2(CO2)[C@H]1[C@@]1(C)O[C@@H]1CC=C(C)C,2.14% (inactive)
7,CC(C)Cc1ccc([C@@H](C)C(=O)NS(C)(=O)=O)cc1,-10.5% (inactive)
8,CNCC(=O)N[C@@H](CCCN=C(N)N)C(=O)N[C@H](C(=O)N[C@@H](Cc1ccc(O)cc1)C(=O)N[C@H](C(=O)N[C@@H](Cc1cnc[nH]1)C(=O)N1CCC[C@H]1C(=O)N[C@@H](C)C(=O)O)C(C)C)C(C)C,-7.12% (inactive)
9,C=CC(C)(O)CC/C=C(\C)CCC=C(C)C (stereo not drawn),-7.36% (inactive)
10,OC[C@H]1O[C@@H](O[C@H]2[C@H](O)[C@@H](O)[C@H](O)O[C@@H]2CO)[C@H](O)[C@@H](O)[C@@H]1O,-9.2% (inactive)
11,OCCOCCOCCO,-6.55% (inactive)
12,CO/N=C(/C(=O)N[C@@H]1C(=O)N2C(C(=O)O)=C(COC(N)=O)CS[C@H]12)c1ccco1,3.13% (inactive) and -9.26% (inactive)
13,CCCCCCCCCC(=O)NO,-14.3% (inactive)
14,CO[C@H]1O[C@@H]2O[C@@]3(C)CC[C@H]4[C@H](C)CC[C@@H]([C@H]1C)[C@@]24OO3,-14.7% (inactive)
15,Cc1ccc(C(C)(C)c2ccc(C)cc2)cc1,-5.24% (inactive)
16,NCCO/C=C/[C@H](N)C(=O)O,-6.64% (inactive)
17,CCN(CC)CCOc1ccccc1OC,5.43% (inactive)
18,NCC[C@H](O)C(=O)N[C@@H]1C[C@H](N)[C@@H](O[C@H]2O[C@H](CN)[C@@H](O)[C@H](O)[C@H]2O)[C@H](O)[C@H]1O[C@H]1O[C@H](CO)[C@@H](O)[C@H](N)[C@H]1O,-16.5% (inactive)
19,N#Cc1ccc2c(c1)N(CCCN1CCC(O)CC1)c1ccccc1S2,-29.3% (inactive)
20,CC(C)(C)CC(C)(C)c1ccc(OCCO)cc1,-26.2% (inactive)
21,CCCCCCCCCCCCCCCCCC(=O)OC[C@@H](O)[C@H]1OC[C@H](O)[C@H]1O,3.83% (inactive)
22,OC[C@H]1O[C@@](CO)(O[C@H]2O[C@H](CO)[C@@H](O)[C@H](O)[C@H]2O)[C@@H](O)[C@@H]1O,-5.09% (inactive)
23,O=C(O)/C=C/C(=O)Nc1ccc(S(=O)(=O)Nc2nccs2)cc1,-4.39% (inactive)
24,[O-][N+](=Nc1ccccc1)c1ccccc1,-12.7% (inactive)
25,Oc1ccc(Cl)c2c1CCC2,-12.8% (inactive)
26,Oc1cccc(O)c1O,-15.1% (inactive)
27,CC1=CC(=O)NS(=O)(=O)O1,-5.56% (inactive)
28,OC[C@H]1O[C@@H]2O[C@H]3[C@H](O)[C@@H](O)[C@@H](O[C@H]4[C@H](O)[C@@H](O)[C@@H](O[C@H]5[C@H](O)[C@@H](O)[C@@H](O[C@H]6[C@H](O)[C@@H](O)[C@@H](O[C@H]7[C@H](O)[C@@H](O)[C@@H](O[C@H]1[C@H](O)[C@H]2O)O[C@@H]7CO)O[C@@H]6CO)O[C@@H]5CO)O[C@@H]4CO)O[C@@H]3CO,-13.8% (inactive)
29,C(=C\c1ccncc1)/c1ccccc1,-13.9% (inactive) and -17.3% (inactive)
30,O=C(O)Cc1nn(Cc2ccc(Br)cc2F)c(=O)c2ccccc12,-21.4% (inactive)
